Data on one sequence can be found in PMC7862700, “An all-to-all approach to the identification of sequence-specific readers for epigenetic DNA modifications on cytosine”.

Common to all, as to test: DAPPL (digital affinity profiling via proximity ligation, sequencing); 10 mM Tris-HCl pH 7.5, 50 mM NaCl, 1 mM DTT, 4% glycerol, room temperature, 30 min; GST-TFs on glutathione beads, 16-mer random dsDNA library, 0.1% formaldehyde crosslink after washing; high values mean tight binding
Common to all, as to settings: protein: recombinant; tags: N-terminal GST; dsDNA, one strand shown

The target in one assay is T1, ELK1 (Homo sapiens, UniProt P19419 1-428).
T1 sequence: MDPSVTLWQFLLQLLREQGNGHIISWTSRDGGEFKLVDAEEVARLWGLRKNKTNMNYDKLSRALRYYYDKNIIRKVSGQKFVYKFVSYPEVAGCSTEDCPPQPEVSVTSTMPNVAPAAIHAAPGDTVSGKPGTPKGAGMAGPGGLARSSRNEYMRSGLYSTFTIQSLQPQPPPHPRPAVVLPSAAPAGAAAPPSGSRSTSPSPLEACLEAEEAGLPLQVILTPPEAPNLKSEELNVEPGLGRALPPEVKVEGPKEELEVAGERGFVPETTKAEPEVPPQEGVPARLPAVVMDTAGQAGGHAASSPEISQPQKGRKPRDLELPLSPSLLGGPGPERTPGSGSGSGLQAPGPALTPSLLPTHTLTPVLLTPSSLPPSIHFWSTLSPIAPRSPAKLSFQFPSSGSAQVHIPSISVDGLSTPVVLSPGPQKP
An outline of the steps: (§1)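 Each value of binding signal is a hexamer's read frequency for a factor divided by the same hexamer's frequency in the tag-only sample. Barcoded, bead-captured GST fusions of human transcription factors made in yeast were pooled with that sample and incubated with 200 nmole of a random double-stranded 16-mer DNA library in Tris/NaCl/DTT/glycerol buffer at room temperature for 30 min. Washing, 0.1% formaldehyde crosslinking, proximity ligation, PCR and Illumina NextSeq500 sequencing followed.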

For the next assay, the target named is T2, GABPA (Homo sapiens, UniProt Q06546 1-454).
T2 sequence: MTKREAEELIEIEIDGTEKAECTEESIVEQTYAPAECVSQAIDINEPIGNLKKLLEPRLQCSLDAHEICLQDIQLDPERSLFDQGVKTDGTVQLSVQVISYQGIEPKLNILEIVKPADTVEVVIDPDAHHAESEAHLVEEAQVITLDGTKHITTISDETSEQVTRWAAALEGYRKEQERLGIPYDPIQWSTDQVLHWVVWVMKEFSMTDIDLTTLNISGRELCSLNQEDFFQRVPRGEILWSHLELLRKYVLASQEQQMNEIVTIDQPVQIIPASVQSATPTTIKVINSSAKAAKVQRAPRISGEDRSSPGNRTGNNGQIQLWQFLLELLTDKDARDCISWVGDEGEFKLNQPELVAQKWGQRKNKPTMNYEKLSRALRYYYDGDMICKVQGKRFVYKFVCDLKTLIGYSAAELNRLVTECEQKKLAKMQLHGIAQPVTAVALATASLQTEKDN
An outline of the steps: as §1

Another assay has as its target T3, ERG (Homo sapiens, UniProt P11308 1-479).
T3 sequence: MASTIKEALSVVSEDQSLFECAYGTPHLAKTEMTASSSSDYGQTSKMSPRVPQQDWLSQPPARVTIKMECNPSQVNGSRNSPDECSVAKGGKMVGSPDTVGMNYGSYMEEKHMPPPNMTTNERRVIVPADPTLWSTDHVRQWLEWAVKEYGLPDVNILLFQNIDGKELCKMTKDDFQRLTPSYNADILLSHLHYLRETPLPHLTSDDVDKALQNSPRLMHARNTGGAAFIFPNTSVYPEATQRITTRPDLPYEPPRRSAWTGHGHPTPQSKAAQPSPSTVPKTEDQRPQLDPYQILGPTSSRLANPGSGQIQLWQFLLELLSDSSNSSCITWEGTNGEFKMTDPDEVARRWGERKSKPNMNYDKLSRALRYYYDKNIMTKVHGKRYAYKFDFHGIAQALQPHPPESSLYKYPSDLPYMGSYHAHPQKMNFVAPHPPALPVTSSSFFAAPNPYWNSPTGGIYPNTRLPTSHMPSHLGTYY
An outline of the steps: as §1

The target in another assay is ELF1 (Homo sapiens, UniProt P32519 1-619). The gist of the method:
as §1

Another assay addresses T4, EHF (Homo sapiens, UniProt Q9NZC4 1-300).
T4 sequence: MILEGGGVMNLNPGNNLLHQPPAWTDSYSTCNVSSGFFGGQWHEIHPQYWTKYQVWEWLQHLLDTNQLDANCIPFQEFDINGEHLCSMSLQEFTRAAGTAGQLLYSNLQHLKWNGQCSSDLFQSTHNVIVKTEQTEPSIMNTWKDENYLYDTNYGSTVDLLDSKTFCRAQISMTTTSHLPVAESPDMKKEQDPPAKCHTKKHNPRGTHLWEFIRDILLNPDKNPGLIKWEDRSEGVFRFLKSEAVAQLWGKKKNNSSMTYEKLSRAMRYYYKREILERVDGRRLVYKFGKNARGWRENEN
The gist of the method: as §1

Another assay deals with SPI1 (Homo sapiens, UniProt P17947 1-270). An outline of the steps:
as §1

The target of another assay is SPIB (Homo sapiens, UniProt Q01892 1-262). The gist of the method:
as §1

The target in the next assay is ETV5 (Homo sapiens, UniProt P41161 1-510). An outline of the steps:
as §1

The target in a further assay is T5, SPIC (Homo sapiens, UniProt Q8N5J4 1-248).
T5 sequence: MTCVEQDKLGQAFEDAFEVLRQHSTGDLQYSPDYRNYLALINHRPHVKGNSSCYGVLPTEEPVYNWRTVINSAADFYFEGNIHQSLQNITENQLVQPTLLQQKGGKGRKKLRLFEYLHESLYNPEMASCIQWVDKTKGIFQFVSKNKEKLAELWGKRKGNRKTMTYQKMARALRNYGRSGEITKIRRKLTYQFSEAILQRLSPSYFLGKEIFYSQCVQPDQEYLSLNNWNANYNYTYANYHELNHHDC
The gist of the method:
as §1

The target in the next assay is ELF4 (Homo sapiens, UniProt Q99607 1-663). An outline of the steps:
as §1

Chain of ELF1 (P32519 whole entry): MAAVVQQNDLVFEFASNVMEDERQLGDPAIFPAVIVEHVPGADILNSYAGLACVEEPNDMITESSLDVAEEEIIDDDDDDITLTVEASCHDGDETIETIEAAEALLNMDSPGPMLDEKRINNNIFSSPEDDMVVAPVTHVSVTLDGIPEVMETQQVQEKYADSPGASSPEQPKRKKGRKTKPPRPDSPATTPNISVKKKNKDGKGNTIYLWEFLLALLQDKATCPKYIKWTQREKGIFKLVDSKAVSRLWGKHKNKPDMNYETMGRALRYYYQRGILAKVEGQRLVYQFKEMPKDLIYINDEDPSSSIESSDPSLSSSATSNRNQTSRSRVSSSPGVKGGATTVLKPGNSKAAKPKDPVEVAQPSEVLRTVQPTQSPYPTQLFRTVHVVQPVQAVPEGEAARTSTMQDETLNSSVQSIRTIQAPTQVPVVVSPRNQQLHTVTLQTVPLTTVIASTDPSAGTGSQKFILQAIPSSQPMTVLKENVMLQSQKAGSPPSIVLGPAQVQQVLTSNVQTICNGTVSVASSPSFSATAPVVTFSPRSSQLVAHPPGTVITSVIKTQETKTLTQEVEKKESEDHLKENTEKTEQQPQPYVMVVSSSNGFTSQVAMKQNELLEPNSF
Chain of ETV5 (P41161 whole entry): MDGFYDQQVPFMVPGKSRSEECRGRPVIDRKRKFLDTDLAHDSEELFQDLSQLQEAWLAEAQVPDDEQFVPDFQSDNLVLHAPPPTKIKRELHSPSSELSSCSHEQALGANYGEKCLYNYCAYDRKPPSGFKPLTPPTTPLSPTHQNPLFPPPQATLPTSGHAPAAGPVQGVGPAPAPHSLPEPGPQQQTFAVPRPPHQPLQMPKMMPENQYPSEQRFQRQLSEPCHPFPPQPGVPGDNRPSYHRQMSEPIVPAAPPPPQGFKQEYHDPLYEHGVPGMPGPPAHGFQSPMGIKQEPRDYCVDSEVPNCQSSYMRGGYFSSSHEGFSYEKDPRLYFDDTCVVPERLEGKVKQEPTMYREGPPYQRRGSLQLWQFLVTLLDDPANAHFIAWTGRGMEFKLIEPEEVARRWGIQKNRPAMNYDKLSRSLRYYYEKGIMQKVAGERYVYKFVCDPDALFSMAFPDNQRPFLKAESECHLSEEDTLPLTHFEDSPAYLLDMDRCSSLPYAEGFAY
Chain of ELF4 (Q99607 whole entry): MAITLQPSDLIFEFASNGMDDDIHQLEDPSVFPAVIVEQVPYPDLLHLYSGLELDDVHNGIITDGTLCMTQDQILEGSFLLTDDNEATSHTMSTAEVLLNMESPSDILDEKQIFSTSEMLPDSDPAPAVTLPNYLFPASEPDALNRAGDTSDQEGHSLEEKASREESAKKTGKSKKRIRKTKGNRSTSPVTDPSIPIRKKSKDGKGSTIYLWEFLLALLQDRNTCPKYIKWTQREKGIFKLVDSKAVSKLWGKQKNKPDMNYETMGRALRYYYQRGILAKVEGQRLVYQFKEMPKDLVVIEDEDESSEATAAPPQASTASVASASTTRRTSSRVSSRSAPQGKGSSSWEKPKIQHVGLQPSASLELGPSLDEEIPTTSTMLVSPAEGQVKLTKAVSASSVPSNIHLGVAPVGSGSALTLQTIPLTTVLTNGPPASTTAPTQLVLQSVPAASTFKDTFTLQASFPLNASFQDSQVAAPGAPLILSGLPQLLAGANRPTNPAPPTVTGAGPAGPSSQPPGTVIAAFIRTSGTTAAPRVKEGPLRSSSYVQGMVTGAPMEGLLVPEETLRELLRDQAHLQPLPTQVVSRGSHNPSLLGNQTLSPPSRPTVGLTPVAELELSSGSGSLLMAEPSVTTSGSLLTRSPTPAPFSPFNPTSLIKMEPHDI
Chain of SPIB (Q01892 whole entry): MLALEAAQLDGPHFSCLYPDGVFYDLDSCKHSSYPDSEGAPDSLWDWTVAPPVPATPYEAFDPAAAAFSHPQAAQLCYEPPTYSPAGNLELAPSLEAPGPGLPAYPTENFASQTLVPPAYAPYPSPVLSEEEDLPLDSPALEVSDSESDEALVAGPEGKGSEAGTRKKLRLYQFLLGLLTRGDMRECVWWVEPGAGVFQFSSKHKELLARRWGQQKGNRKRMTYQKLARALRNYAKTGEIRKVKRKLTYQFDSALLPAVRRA

Take CAAACA: the binding signal with ELK1 is 1.15 fold enrichment (6-mer frequency, TF over GST control); in the assay with GABPA, 1.18 fold enrichment (6-mer frequency, TF over GST control); with ERG it was 1.18 fold enrichment (6-mer frequency, TF over GST control); with ELF1, 1.08 fold enrichment (6-mer frequency, TF over GST control); in the assay with EHF, 1.09 fold enrichment (6-mer frequency, TF over GST control); with SPI1, 1.14 fold enrichment (6-mer frequency, TF over GST control). Further, the binding signal with SPIB was 1.13 fold enrichment (6-mer frequency, TF over GST control); with ETV5 it was 1.13 fold enrichment (6-mer frequency, TF over GST control); with SPIC it was 1.14 fold enrichment (6-mer frequency, TF over GST control); with ELF4, 1.14 fold enrichment (6-mer frequency, TF over GST control).
